According to PubChem BioAssay AID1159580 (chemical genetic matrix, 2015):
“And” between values parts separate entries of the source, which are not always exact repeats. Equal values may be shown once. Screen size: about 5,500 compounds; about 2,000 (36%) were called active. Another 18% or so got no clear call; they are omitted. Cut-off read from the data, not from the text of the source: active = normalized growth mostly below about 0.91 (no sharp cut-off); inconclusive = no clear call, values can overlap the other calls; inactive = mostly above about 0.92. Some of the results follow.

Test: chemical genetic growth profiling, strain panel (AID 1159580);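 note: tested at 20 µM; growth read once vehicle control cultures reached saturation at 30 °C; 1 = growth at the plate median or of vehicle wells; lower values mean less growth of the strain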
Details: S. cerevisiae deletion strains, growth OD

Measured: normalized growth

NC[C@@H]1O[C@H](O[C@@H]2[C@@H](CO)OC(O[C@@H]3[C@@H](O)[C@H](N)C[C@H](N)[C@H]3O[C@H]3O[C@H](CO)[C@@H](O)[C@H](O)[C@H]3N)[C@@H]2O)[C@H](N)[C@@H](O)[C@@H]1O (stereo partly drawn)
inactive: locus YAL021C, strain ccr4, hits give low values 0.996 | locus YAL026C, strain drs2, hits give low values 0.992 | locus YAL030W, strain snc1, hits give low values 0.995 | locus YBL061C, strain skt5, hits give low values 0.995 | locus YBR009C, strain hhf1, hits give low values 0.986 | locus YBR021W, strain FUR4, hits give low values 1.03 | locus YBR023C, strain chs3, hits give low values 0.999 | locus YBR171W, strain sec66, hits give low values 0.973 | locus YBR229C, strain ROT2, hits give low values 0.96 | locus YBR231C, strain swc5, hits give low values 0.992 | locus YBR279W, strain paf1, hits give low values 0.992 | locus YCL011C, strain gbp2, hits give low values 0.985 | locus YCL016C, strain dcc1, hits give low values 0.988 | locus YCL029C, strain bik1, hits give low values 1 | locus YCL061C, strain MRC1, hits give low values 0.953 | locus YCL069W, strain vba3, hits give low values 0.992 | locus YCR088W, strain abp1, hits give low values 0.997 | locus YDL005C, strain med2, hits give low values 0.992 | locus YDL035C, strain GPR1, hits give low values 0.996 | locus YDL040C, strain nat1, hits give low values 0.984 | locus YDL074C, strain BRE1, hits give low values 0.961 | locus YDL101C, strain DUN1, hits give low values 0.98 | locus YDL134C, strain PPH21, hits give low values 1.01 | locus YDL185W, strain tfp1, hits give low values 0.982 | locus YDL192W, strain arf1, hits give low values 0.991 | locus YDR001C, strain nth1, hits give low values 0.995 | locus YDR069C, strain doa4, hits give low values 0.994 | locus YDR101C, strain arx1, hits give low values 0.985 | locus YDR137W, strain rgp1, hits give low values 1.01 | locus YDR159W, strain sac3, hits give low values 0.966 | locus YDR162C, strain NBP2, hits give low values 0.998 | locus YDR195W, strain ref2 0.981 | locus YDR297W, strain sur2, hits give low values 0.992 | locus YDR318W, strain mcm21, hits give low values 1 | locus YDR334W, strain swr1, hits give low values 0.989 | locus YDR335W, strain msn5, hits give low values 0.998 | locus YDR388W, hits give low values 0.992 | locus YDR392W, strain spt3, hits give low values 0.974 | locus YDR502C, strain sam2, hits give low values 0.988 | locus YEL003W, strain gim4, hits give low values 0.986 | locus YEL037C, strain rad23, hits give low values 0.977 | locus YEL061C, strain CIN8 (second series), hits give low values 0.988 | locus YEL061C, strain CIN8, hits give low values 0.985 | locus YER015W, strain faa2, hits give low values 0.995 | locus YER016W, strain bim1, hits give low values 0.989 | locus YER110C, hits give low values 0.994 | locus YER111C, strain swi4, hits give low values 0.988 | locus YER155C, strain BEM2 (second series), hits give low values 0.985 | locus YER155C, strain BEM2, hits give low values 1 | locus YER167W, strain BCK2, hits give low values 1.01 | locus YFR010W, strain ubp6, hits give low values 0.996 | locus YGL078C, strain dbp3, hits give low values 0.995 | locus YGL086W, strain mad1, hits give low values 0.983 | locus YGL167C, strain pmr1, hits give low values 1 | locus YGL173C, strain kem1, hits give low values 0.984 | locus YGL227W, strain vid30, hits give low values 0.999 | locus YGL240W, strain doc1, hits give low values 0.991 | locus YGL248W, strain PDE1, hits give low values 0.969 | locus YGL253W, strain hxk2, hits give low values 0.988 | locus YGR078C, strain PAC10, hits give low values 0.968 | locus YGR135W, strain pre9, hits give low values 1.05 | locus YGR229C, strain SMI1, hits give low values 1 | locus YGR252W, strain gcn5, hits give low values 1.02 | locus YHR013C, strain ard1, hits give low values 0.988 | locus YHR027C, strain rpn1, hits give low values 0.999 | locus YHR030C, strain SLT2, hits give low values 1 and 0.966 | locus YHR079C, strain IRE1 (second series), hits give low values 0.993 | locus YHR079C, strain IRE1, hits give low values 0.974 | locus YHR094C, strain hxt1, hits give low values 0.997 | locus YHR129C, strain ARP1, hits give low values 1 | locus YHR142W, strain chs7, hits give low values 0.983 | locus YHR200W, strain rpn10, hits give low values 0.993 | locus YIL066C, strain RNR3, hits give low values 0.969 | locus YIL073C, strain SPO22, hits give low values 1.07 | locus YIL125W, strain kgd1, hits give low values 0.992 | locus YIR030C, strain dcg1, hits give low values 0.993 | locus YJL092W, strain hpr5, hits give low values 0.993 | locus YJL095W, strain BCK1 (second series), hits give low values 0.992 | locus YJL095W, strain BCK1, hits give low values 0.959 and 0.976 | locus YJL115W, strain asf1, hits give low values 0.984 | locus YJL129C, strain trk1, hits give low values 0.977 | locus YJL134W, strain LCB3, hits give low values 0.999 | locus YJL154C, strain vps35, hits give low values 0.987 | locus YJL164C, strain tpk1, hits give low values 0.948 | locus YJL166W, strain qcr8, hits give low values 0.986 | locus YJL168C, strain set2, hits give low values 0.987 | locus YJL187C, strain SWE1 (second series), hits give low values 0.954 | locus YJL187C, strain SWE1, hits give low values 0.992
